# S1P4 agonist: human S1P4 receptor agonism; activation, % at 4.98 µM; S1P4-expressing cell line, agonist reporter assay; 220,000 compounds, 0.35% hits; AID 1509; in the data active means activation above about 11%
# S1P3 antag-1: S1P3 (human) receptor antagonism; Q99500; CHO S1P3 NFAT-BLA reporter, FRET fluorescence, antagonist mode; inhibition, % at 4.98 µM; 170,000 compounds, 0.27% hits; AID 485;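 active means inhibition above the plate cutoff, the mean inhibition of test wells on that plate plus 3 SD, cut at about 28% in these data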;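 further: cells challenged with S1P at its EC80 of 0.8 µM; blue over green emission ratio from cleaved BLA substrate after 4 h stimulation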
# S1P4 antagonist: human S1P4 receptor antagonism | AID 1510 | inhibition, % at 4.98 µM | 220,000 compounds, 0.26% hits | O95977 | S1P4-expressing cells, antagonist mode, reporter read-out; in the data active means inhibition above about 29%
# Cl transport mod: KCC2 (human) Cl- transport modulation; Q9H2X9; KCC2 cells, thallium flux FluoZin-2 fluorescence; B-score of Tl+ flux slope (higher = more flux/activation; lower = inhibition) at 10 µM; 190,000 compounds, 2.2% hits;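 active means thallium flux slope and its plate-corrected score both differing from the plate sample mean at a set confidence after two filtering rounds, in either direction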;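 further: slope of fluorescence scaled to starting intensity during 10 to 20 s after thallium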
# ROMK primary: human ROMK K+ channel modulation, primary screen. P48048. Tet-inducible ROMK, thallium flux fluorescence; actives lie on both sides. B-score at 10 µM. 130,000 compounds, 2% hits;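 active means signal ratio slope over the read window, or its plate-corrected B-score, at least 3 SD from the plate mean, either direction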;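 further: B-score of the F/F0 ratio slope over 7 to 12 s after thallium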
# Target sequence (P48048 whole entry, looked up): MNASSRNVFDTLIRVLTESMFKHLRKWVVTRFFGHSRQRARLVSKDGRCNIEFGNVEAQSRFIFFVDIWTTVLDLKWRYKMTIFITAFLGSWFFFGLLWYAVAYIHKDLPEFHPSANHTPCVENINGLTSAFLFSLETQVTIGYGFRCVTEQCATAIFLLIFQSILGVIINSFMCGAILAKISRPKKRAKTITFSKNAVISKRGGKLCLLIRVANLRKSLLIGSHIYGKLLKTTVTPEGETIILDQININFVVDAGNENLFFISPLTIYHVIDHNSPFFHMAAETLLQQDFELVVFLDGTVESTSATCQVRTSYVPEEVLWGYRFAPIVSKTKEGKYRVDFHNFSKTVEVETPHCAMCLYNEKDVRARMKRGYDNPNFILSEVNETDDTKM
# RAM inhibit: inhibitors of the yeast RAM network; S. cerevisiae dse1pr::URA3 reporter, 5-FOA growth OD615, 2 d; analog-sensitive cbk1-as2 kinase mutant strain; inhibition, % at 50 µM; 190,000 compounds, 1.8% hits; AID 868;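 active means inhibition above a set limit, 3 SD over mean compound inhibition, cut at about 8.4% in these data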;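 further: inhibition rescues growth on 5-FOA so higher OD means more RAM inhibition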
# S1P3 antag-2: human S1P3 receptor antagonism, confirmation | CHO S1P3 NFAT-BLA reporter, FRET, antagonist mode | shares compounds with S1P3 antag-1 | AID 1429 | 240 compounds, 30% hits | inhibition, % at 4.98 µM;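 active means inhibition above the hit threshold that was computed for the earlier primary screen, cut at about 30% in these data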
# RAM 5-FOA: RAM network inhibitors in efflux-deficient yeast; AID 1305; 1,200 tested, under 10 active; shares compounds with RAM inhibit; max inhibition, %; S. cerevisiae efflux-deficient reporter strain, 5-FOA growth OD615, 2 days; call rule not given here
# ROMK hit retest: retested hit modulating human ROMK potassium channel; shares compounds with ROMK primary; normalized thallium flux (F/F0 slope) at 10 µM; 3,000 compounds, 54% hits; AID 1917; ROMK thallium flux, fluorescence ratio; active compounds read low;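 active means Flux at 10 µM at least 3 SD below or above vehicle control mean in one or both replicates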
# A number is an active result; - = inactive; . = not tested or not shown. Shown are actives, neighbours in structure and some others; about 5.1% of the full set was active somewhere.
SMILES,S1P4 agonist,S1P3 antag-1,S1P4 antagonist,Cl transport mod,ROMK primary,RAM inhibit,RAM 5-FOA,others
CN1CCC(O)(c2ccc(Cl)cc2)C(C(=O)c2ccc(Cl)cc2)C1 (stereo not drawn),-,-,-,-,-,-,.,
CCOc1ccc(NC(=O)c2c(C)nn(Cc3ccccc3)c2Cl)cc1,-,-,-,-,.,-,.,
CC1(C)OC(c2ccccc2)=C/C(=C/C=C2C(=O)NC(=S)NC2=O)O1,-,-,-,-,.,17.6,-,
O=C(COc1ccccc1)c1cn(Cc2ccccc2)c2ccccc12,-,-,-,-,.,11.8,-,
C[C@@H]1C2C[C@@]34COC(=O)C3=CC=C[C@H]4[C@@]13C[C@H](c1ccoc1)O[C@@H]3O2,-,-,-,-,-,-,.,
O=C(COC(=O)Cc1ccccc1)Nc1ccc(Cl)cn1,-,35.5,-,-,-,-,.,S1P3 antag-2=-
CN1/C(=C\C=C2C(=O)NC(=S)NC2=O)C(C)(C)c2ccccc21,-,-,-,-4.63,-3.57,11.4,-,
CCOc1ccc(-c2c(C)n(-c3ccc(OCC)cc3)c3[n+]2CCCCC3)cc1,-,39.5,-,-,.,.,.,S1P3 antag-2=-;ROMK hit retest=0.0426
COc1cccc(NP(=O)(Oc2ccccc2Cl)Oc2ccccc2Cl)c1,-,-,-,-,.,13.0,-,
CCOP(=O)(OCC)c1cc(CC)ccc1O,-,-,-,.,.,.,.,
O=c1c2ccc(Cl)cc2[nH]c(=S)n1-c1cccnc1,-,-,-,-,-,16.1,-,
Cc1ccc(OP(=O)(NCc2ccccc2)Oc2ccc(C)cc2)cc1,-,-,-,-,.,-,.,
CCC(=O)Oc1ccc(C(=O)Nc2cccc(C(=O)c3ccccc3)c2)cc1,-,.,-,-,.,12.3,-,
CCCC(C)C1(CC)C(=O)NC(=Nc2ccc(OC)cc2)NC1=O (stereo not drawn),-,-,-,-,-,-,.,
C=CCn1c(O)c(C(C)=NCC2CCCO2)c(=O)[nH]c1=O (stereo not drawn),-,-,-,-,.,.,.,
CCCCCn1c(=O)c(C(=O)Nc2ccncc2)c(O)c2ccccc21,.,-,.,.,.,.,.,
CCOC(=O)Cc1csc(NC(=O)c2c(O)c3ccccc3n(CCC(C)C)c2=O)n1,-,-,-,-,-,12.4,-,
CN(C[C@H](Cc1ccccc1)N(C[C@H](Cc1ccccc1)N(CCC(C)(C)C)N=O)N=O)N=O,-,-,-,-,.,12.8,-,
CC(C)CNP(=S)(c1ccccc1)C(C)(C)C (stereo not drawn),-,-,-,-,.,.,.,
CCC1C(c2ccccc2)NC(c2ccccc2)CC1(O)c1ccc(F)cc1 (stereo not drawn),-,-,-,-,.,.,.,
O=C(Nc1cccc(C(F)(F)F)c1)c1cccn(Cc2ccc3c(c2)OC(F)(F)O3)c1=O,-,.,-,.,.,13.6,-,
CC(C)n1c(=O)c(C=Nc2ccc(S(N)(=O)=O)cc2)c(O)n(Cc2ccco2)c1=O,-,-,-,-,-,-,.,
COC(=O)[C@]12OC[C@]34C([C@@H](O)[C@@H]1O)[C@]1(C)CC(=O)C(O)=C(C)[C@@H]1C[C@H]3OC(=O)[C@H](O)[C@@H]24 (stereo partly drawn),.,.,.,-,.,.,.,
COc1ccc(C)cc1NC(=O)c1c(C)nn(Cc2ccccc2)c1Cl,-,-,-,-,.,13.2,-,
Cc1ccc(NP(=O)(Oc2ccccc2F)Oc2ccccc2F)cc1,-,.,-,.,.,-,.,
SMILES,S1P4 agonist,S1P3 antag-1,S1P4 antagonist,Cl transport mod,ROMK primary,RAM inhibit,RAM 5-FOA,others
CNC(=O)O/N=C(\C)Cc1nnn(-c2cc(C)on2)n1,-,-,-,-,-,.,.,
CCC(C)NC(=O)c1c(N)n(CCCOC)c2nc3ccccc3nc12 (stereo not drawn),-,-,-,-,-,-,.,
O=C(c1ccco1)c1cn(Cc2ccccc2Cl)c2ccccc12,-,.,-,.,-,17.5,-,
CC(C)Oc1cccc(NC(=O)c2cccn(Cc3ccc4c(c3)OC(F)(F)O4)c2=O)c1,-,.,-,-,.,13.0,-,
C[C@H]1C[C@@H](C)C(=O)[C@@H]([C@H](O)CC2CC(=O)NC(=O)C2)C1,-,83.8,-,-,.,-,.,S1P3 antag-2=81.6
CC(C)CCN(N=O)[C@@H](Cc1ccccc1)CN(N=O)[C@@H](Cc1ccccc1)CN(C)N=O,-,-,-,-4.12,.,19.8,-,

# Source: PubChem
